Bioassay records (PubChem)
HT1080-NT tox: qHTS for induction of synthetic lethality in tumor cells producing 2HG: qHTS for the HT-1080-NT fibrosarcoma cell line. AID 686970, 2013. HT-1080-NT fibrosarcoma viability, CellTiter-Glo ATP luminescence, 48 h. hit rate 1.6% among 360,000. Potency, µM (titrated, usually from 46.1 µM), without a hit: at the top dose activity, negative = less viability, most hits filed as cytotoxic;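 note: NT is the 2HG producing partner of a matched IDH1 knockdown line; potency is the fitted concentration of half-maximal effect; 0% = DMSO-treated cells and -100% = media-only wells without cells; nearly all actives have a fitted effect of over 55% in size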
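Viability of the 2HG-overproducing fibrosarcoma line after 48 hours of compound exposure at 37 degrees C was determined by luminescence with CellTiter-Glo, and concentration-effect curves were then fitted and categorized.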
ELG1 DNA repair: qHTS screen for small molecules that inhibit ELG1-dependent DNA repair in human embryonic kidney (HEK293T) cells expressing luciferase-tagged ELG1; HEK293T ELG1-luciferase reporter, luminescence, 16 h; DNA damage induced by 5-fluorouridine; Potency, µM (highest dose often 46.1 µM), for the others: at the top dose activity change, negative = inhibition, most hits filed as inhibitors; hit rate 2.3% among 330,000; AID 504467, 2011; note: potency is the fitted concentration of half-maximal effect; nearly all actives have a fitted effect of over 55% in size
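DMSO vehicle served as the neutral condition. Each well held 2,000 cells given 5-fluorouridine plus compound; after 16 hr at 37 °C/5% CO2, ONE-Glo was added and luciferase measured 30 min later.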
HT1080 IDH1KD tx: qHTS for induction of synthetic lethality in tumor cells producing 2HG: qHTS for the HT-1080-IDH1KD cell line. HT-1080 IDH1 knockdown viability, ATP luminescence, 48 h. Potency, µM (titrated, usually from 46.1 µM), inactives show top-dose activity, negative = toxicity, usual class: cytotoxic. hit rate 2% among 360,000. AID 686971, 2013;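 note: potency is the fitted concentration of half-maximal effect; 0% = DMSO wells and -100% = cell-free medium wells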
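Using the IDH1-knockdown HT-1080 line run in the same batch and compound series as the NT line, viability after 48 h at 37 °C was determined by CellTiter-Glo luminescence and expressed as % activity.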
DT40 TDP1 CPT: qHTS for Inhibitors of human tyrosyl-DNA phosphodiesterase 1 (TDP1): qHTS in cells in presence of CPT; hit rate 12% among 420,000; Potency, µM (series often up to 46.2 µM), without a hit: top-dose activity change, negative = growth inhibition, hits mostly inhibitors; chicken DT40 Tdp1-/-;hTDP1 cells + 20 nM CPT, ATP luminescence, 48 h; AID 686979, 2013; note: potency is the fitted concentration of half-maximal effect; nearly all actives have a fitted effect of over 55% in size
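Cell growth measured by CellTiter-Glo luminescence after a minimum 48 h, 37 C compound exposure with 20 nM CPT in Tdp1-knockout DT40 cells stably expressing hTDP1, seeded 400/well; qHTS titration format.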
TDP1 cell noCPT: qHTS for Inhibitors of human tyrosyl-DNA phosphodiesterase 1 (TDP1): qHTS in cells in absence of CPT | hit rate 15% among 420,000 | DT40 Tdp1-/- hTDP1 cells, no CPT, ATP luminescence, 48 h | Potency, µM (titrated, usually from 46.2 µM), without a hit: at the top dose activity change, negative = growth inhibition, usual class: inhibitors; note: potency is the fitted concentration of half-maximal effect; nearly all actives have a fitted effect of over 55% in size
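Camptothecin absent (DMSO only). Human TDP1-complemented DT40 knockout cells, 400 cells/well, 37 °C for minimum 48 hr; ATP measured via CellTiter-Glo, 30 min dark incubation, luminescence.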
IL-1B inflam inh: qHTS for Inhibitors of Inflammasome Signaling: IL-1-beta AlphaLISA Primary Screen; THP-1 LPS/ATP IL-1B secretion, AlphaLISA, 16 h; stronger effect = lower value; activity change, % at 57.5 µM; hit rate 4.7% among 360,000; in the data active = activity change below about -50%; inconclusive = mostly about -30% to -49%
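Secreted IL-1B measured by AlphaLISA bead assay after 16 h compound exposure of THP-1 cells; compounds (final up to 57.5 uM) added 1 h before LPS (250 ng/mL) and ATP (1.25 mM) stimulation; lower signal means less secretion.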
* hit, by the source's call; ? = inconclusive; · = not tested or not shown; ! = a repeat was not active. Sampled rows, rich in hits. Any-hit rate of the full collection: about 19%. Unless noted, calls come from the whole dose curve; as a rule, active = well fitted curve in the direction sought with a large enough effect; inconclusive = small, poorly fitted or top-dose-only effect, or another doubt; inactive = no such curve, though single readings can be large; an effect the other way counts as inactive or inconclusive. Unless noted, % is set by controls: 0 for no effect and ±100 for the full control effect.

SMILES	HT1080-NT tox	ELG1 DNA repair	HT1080 IDH1KD tx	DT40 TDP1 CPT	TDP1 cell noCPT	IL-1B inflam inh
Cc1noc(C)c1CSCC(=O)Nc1cccc(C(F)(F)F)c1	7%	-2%	0%	-21%	-19%	11
C[C@@H]1CN([C@H](C)CO)C(=O)CCCn2nncc2CO[C@H]1CN(C)C(=O)c1ccc2ccn(C)c2c1	14%	·	4%	17%	-2%	2
COCCn1c(=O)c(-c2ccc(Cl)cc2)nc2cnc(N3CCOCC3)nc21	·	·	·	1%	4%	·
CCCN(C(=O)c1nn(-c2ccc(OC)cc2)c(=O)c2c1c1ccccc1n2C)c1ccc(CC)cc1	·	·	·	-17%	?	·
CCOc1ccc2nc(NC(=O)c3cc(=O)c4cc(C)cc(C)c4o3)sc2c1	·	·	·	4%	-3%	·
O=C1CN(C(=O)c2ccc(S(=O)(=O)N3CCCC3)cc2)C(c2ccccc2)c2cc(Cl)ccc2N1 (stereo unspecified)	·	·	·	?	21µM*	·
CCN1C(=O)c2ccccc2Sc2ccc(NC(=O)c3ccc(Cl)cc3)cc21	·	·	·	0%	-9%	·
O=C(O)c1ccc2c(=O)n(-c3ccccc3F)c(=S)[nH]c2c1	5%	-3%	-8%	26%	12%	32
CCC(CC)CC1CN2CCc3cc(OC)c(OC)cc3C2CC1(O)CC (stereo unspecified)	-14%	·	-13%	8.2µM*	8.2µM*	-7
Cc1ccc(OCC(=O)OCc2cc(=O)n3c(C)csc3n2)cc1	·	·	·	0%	-7%	·
Cc1cn2c(=O)cc(COC(=O)c3cccc(NC(=O)c4ccc(C(C)(C)C)cc4)c3)nc2s1	·	·	·	10%	-11%	·
Cc1ccccc1-c1nc2cc(Cl)ccc2c(=O)o1	0%	-2%	-3%	?	16µM*	0
Cc1cccc(C)c1OC(=O)CSc1nnc(-c2ccc3c(c2)OCO3)o1	·	·	·	-21%	-18%	·
CCN1CCN(Cc2ccc(NC(=O)c3cc(NC(=O)N4CCNC4=O)cc(OC)c3)cc2C(F)(F)F)CC1	-11%	?	-23%	16µM*	21µM*	50
CCOC(=O)c1ccc(NC(=O)CN(Cc2ccc(C)cc2)S(=O)(=O)c2ccc(C)cc2)cc1	·	·	·	13µM*	13µM*	·
Cc1ccc(SCCN2CCC(C)CCC2=O)cc1 (stereo unspecified)	14%	?	12%	-20%	?	7
Cc1cc(N2CCN(C)CC2)nc2ccc(NC(=O)c3cccnc3Cl)cc12	-5%	-1%	-1%	-12%	5%	-21
Cc1cc(C)nc(NC(=O)C(c2ccccc2)c2ccccc2)c1	6%	5%	-1%	?	15µM*	-5
CCOC(=O)C1CCCN(c2c(Nc3ccc(C)c(C)c3)c(=O)c2=O)C1 (stereo unspecified)	7%	-15%	12%	16µM*	?	42
O=C(NCC1COCCO1)c1cc(COc2c(F)cccc2F)on1 (stereo unspecified)	-2%	?	-2%	-2%	7%	0
Cn1c(N)c(C(=O)COC(=O)c2ccccc2C(=O)c2ccc(Cl)cc2)c(=O)n(C)c1=O	?	?	?	?	15µM*	?
Cc1cccc(C)c1NC(=O)C1(C)CCC(=O)N1c1cc(C(C)(C)C)nn1C (stereo unspecified)	?	·	13%	-6%	-5%	-2
O=C(CSc1nc2c([nH]c3ccccc32)c(=O)n1-c1ccccc1F)Nc1ccccc1C(F)(F)F	·	·	·	16µM*	21µM*	·
Cc1cccc(C(=O)OC(C)C(=O)N2CCN(Cc3ccccc3)CC2)c1 (stereo unspecified)	8%	7%	14%	?	?	-12
COc1ccccc1CC(=O)NO	6%	·	16%	3%	-15%	·
SMILES	HT1080-NT tox	ELG1 DNA repair	HT1080 IDH1KD tx	DT40 TDP1 CPT	TDP1 cell noCPT	IL-1B inflam inh
Cc1ccc(C2(CCNCc3ccc(N(C)C)cc3)CCOC(C(C)C)C2)cc1 (stereo unspecified)	23µM*	?	18µM*	?	-109%	-97*
C[C@@]12CCC[C@H]1C1CC[C@H]3C[C@H](O)CC[C@]3(C)C1CC2 (stereo partly specified)	·	·	·	-6%	-8%	·
CCOc1ccccc1NC(=O)C1CCN(S(=O)(=O)c2c(C)noc2/C=C/c2ccco2)CC1	·	·	·	?	18µM*	·
COc1ccc(C(=O)NN(C)c2nc(-c3ccccc3)nnc2C(F)(F)F)cc1	14%	-19%	9%	?	16µM*	-5
CC(=O)N1c2ccc(S(=O)(=O)NCCC(=O)N3CCC(C)CC3)cc2CC1C (stereo unspecified)	17%	-12%	-2%	?	-18%	16
O=C1CC(c2ccccc2F)c2cc3c(cc2N1)CCC3 (stereo unspecified)	1.6µM*	-12%	0.89µM*	3.3µM*	4.6µM*	41
CCOc1ccc(NC(=O)Cn2c(=O)oc3cc(S(=O)(=O)N4CCCCCC4)ccc32)cc1	·	·	·	21µM*	21µM*	·
CCN1CCN(Cc2ccc(NC(=O)c3ccc(C)c(NC(=O)c4cccc(-c5cn[nH]c(=O)c5)c4)c3)cc2C(F)(F)F)CC1	?	?	-7%	?	16µM*	-96*
C=CCSc1nnc(NC(=O)c2nc(SCC)ncc2Cl)s1	-9%	-1%	1%	?	-4%	22
C=C[C@@H]1c2ccccc2N(S(=O)(=O)c2ccc(C)cc2)[C@H](c2ccc(C(F)(F)F)cc2)C1(C#N)C#N	9%	1%	15%	23µM*	12µM*	13
